# Tau fluor counter – counter-screen for tau fibril formation inhibitors. tau K18 P301L Alexa594 fluorescence, heparin fibrillization. Potency, µM (doses to about 57.7 µM), without a hit: at the highest dose activity change, negative = decrease. actives 0.93% (n = 280,000). AID 1463; note: potency is the fitted concentration of half-maximal effect; nearly all actives have a fitted effect of over 55% in size
#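 Human K18 P301L tau (15 uM unlabeled plus 0.24 uM Alexa 594-labeled, final) in 100 mM sodium acetate pH 7 was mixed with compound and 20 uM heparin and incubated 6 hr at 37 C.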
# FBPA coupling cs – coupling enzyme interference in Giardia aldolase counter-screen | coupling enzyme system counterscreen, AmpLite Red fluorescence | activity change, negative = inhibition, % at 58.2 µM, hits read low | actives 0.67% (n = 290,000); in the data active = activity change below about -30%
#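 Activity here indicates interference with the coupling reaction, not aldolase inhibition. Compounds at 57.5 uM final met coupling enzymes for 10 min at RT; substrate and AmpLite Red detection followed, with a 525/598 nm fluorescence read after 20 min.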
# G9a block – inhibitors of human histone lysine methyltransferase G9a | G9a H3K9 monomethylation, AlphaScreen, 2 h | Potency, µM (highest dose often 102 µM), without a hit: at the highest dose activity, negative = inhibition, hits mostly inhibitors | Q96KQ7 | actives 8.8% (n = 350,000); note: potency is the fitted concentration of half-maximal effect; nearly all actives have a fitted effect of over 75% in size
# Target sequence (Q96KQ7 913-1193 limits assumed): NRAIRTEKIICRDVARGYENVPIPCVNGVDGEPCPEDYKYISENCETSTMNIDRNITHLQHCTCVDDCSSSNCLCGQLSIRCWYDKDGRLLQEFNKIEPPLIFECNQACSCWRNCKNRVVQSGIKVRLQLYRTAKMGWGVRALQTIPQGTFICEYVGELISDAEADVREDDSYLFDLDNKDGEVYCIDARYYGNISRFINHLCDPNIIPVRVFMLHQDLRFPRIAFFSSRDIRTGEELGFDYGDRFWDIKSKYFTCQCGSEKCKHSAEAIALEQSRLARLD
#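 Methyltransferase reactions run at room temperature for 2 h (20 nM enzyme, 500 nM biotin-H3K9 peptide, 20 uM SAM) after a 15 min compound preincubation; product detected by AlphaScreen beads and anti-H3K9me1 antibody.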
# Sfp PPTase inh – Sfp phosphopantetheinyl transferase inhibition. Potency, µM, inactives show largest response in the series, negative = inhibition, usual class: inhibitors. actives 3.5% (n = 310,000). Biochemical Sfp PPTase activity, qHTS. Q9F4F7;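 note: the enzyme is Sfp with the accession as filed and its product quenches rhodamine fluorescence; potency is the fitted concentration of half-maximal effect; 0% = enzyme reaction without inhibitor and -100% = no enzyme wells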
#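 Step 1, compound plus 15 nM Sfp-PPTase, 15 min, room temperature. Step 2, add rhodamine-CoA (5 uM) and BHQ-2-YbbR (12.5 uM). Step 3, read 525/598 nm fluorescence at 0 and 30 min.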
# Tau FP inhib – blocks human tau fibril formation measured by polarization | AID 1468 | Potency, µM (doses to about 57.7 µM), without a hit: at the highest dose activity, negative = inhibition, usual class: inhibitors | K18 P301L tau heparin fibrillization, Alexa594 FP, 6 h | actives 0.39% (n = 280,000) | P10636; note: potency is the fitted concentration of half-maximal effect; nearly all actives have a fitted effect of over 55% in size
# Target sequence (P10636 561-689 P618L limits assumed): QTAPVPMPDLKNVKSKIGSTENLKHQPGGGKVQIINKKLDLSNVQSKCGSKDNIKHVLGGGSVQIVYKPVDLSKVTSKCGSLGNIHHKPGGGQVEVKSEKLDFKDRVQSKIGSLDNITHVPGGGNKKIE
#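 FP of Alexa 594-tau after heparin (20 uM) induction. Substrate: human K18 P301L, 15 uM unlabeled, 0.24 uM labeled. Buffer 100 mM sodium acetate pH 7. 6 hr, 37 C.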
# Tau ThT inhib – inhibitors of human tau fibril formation, thioflavin T binding; P10636; recombinant tau K18 P301L (four-repeat tau fragment), heparin-induced fibrillization, ThT fluorescence; Potency, µM (series often up to 57.4 µM), for inactives: at the highest dose activity, negative = inhibition, most hits filed as inhibitors; actives 2.1% (n = 270,000); AID 1460; note: potency is the fitted concentration of half-maximal effect; nearly all actives have a fitted effect of over 55% in size
#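 Heparin-induced fibrillization of the P301L-mutant K18 repeat-domain fragment of human tau was followed by ThT binding in quantitative high-throughput format.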
# * marks the source's active call; other numbers are inactive results; ? = inconclusive; · = no result shown; ! = not confirmed by another sample; [ ] = dose if it differs, or a comment. Only some compounds are listed: those with a hit (about 11% of all), similar ones and a draw of the others. Unless noted, calls come from the whole dose curve; as a rule, active = well fitted curve in the direction sought with a large enough effect; inconclusive = small, poorly fitted or top-dose-only effect, or another doubt; inactive = no such curve, though single readings can be large; an effect the other way counts as inactive or inconclusive. Unless noted, % is set by controls: 0 for no effect and ±100 for the full control effect.
SMILES,Tau fluor counter,FBPA coupling cs,G9a block,Sfp PPTase inh,Tau FP inhib,Tau ThT inhib
O=C1NC(c2ccccn2)Nc2sc3c(c21)CCC3 (centres undefined),-26%,-16,22µM*,32µM*,?,20µM*
Cc1ccc(N2CC(C(=O)Nc3ccc(S(=O)(=O)Nc4ncccn4)cc3)CC2=O)cc1C (centres undefined),·,3,3%,29%,·,·
COc1ccc(NC(=O)CN(C)C(=O)CNC(=O)c2ccc(C)s2)cc1,·,·,6%,·,·,·
Cc1ccn2c(c1)nc(=S)n2C(=O)c1ccco1,-6%,2,10µM*,?,?,?
O=C1CSC(=Nc2ccc(F)cc2)N1,·,0,9%[2.33 µM],13%,·,·
Cc1ccc(S(=O)(=O)N/N=C/c2cc([N+](=O)[O-])ccc2O)cc1[N+](=O)[O-],-14%,1,50µM*,?,-3%,?
C=CCNc1nc(-c2c(C)nc3sccn23)cs1,-9%,-4,28µM*,-16%,0%,?
CN(CCn1ccnc1)Cc1cn(-c2ccccc2)nc1-c1ccc2c(c1)OCO2,-4%,0,?,12%,-8%,-3%
COc1ccc(S(=O)(=O)NCCS(=O)(=O)N2CCN(c3ccccc3)CC2)cc1,·,·,0%,·,·,·
COC(=O)c1sccc1S(=O)(=O)N(CC(=O)Nc1cc(F)ccc1F)c1ccc(C)c(C)c1,?,·,4%[59 µM],·,-11%,-13%
O=C(Nc1cc2cc([N+](=O)[O-])ccc2oc1=O)c1cccs1,4%,3,-2%,17%,4%,-13%
COc1ccc(-c2nc3c(c(SCC(=O)N4CCCCC4)n2)Cc2c(CO)cnc(C)c2O3)cc1,7%,·,?,·,-9%,?
N#Cc1c(-c2ccc(Cl)cc2)cc(-c2cccs2)nc1SCC(=O)O,·,15,8.9µM*,40µM*,·,·
Cc1ccc2c(C)c(C(=O)N3CCC(c4nc5ccccc5s4)CC3)oc2c1C,-17%,·,-3%[59 µM],·,4%,-17%
N=c1scc(-c2ccccc2)n1/N=C/c1ccco1,?,-1,11µM*,?,?,?
CC(=O)Nc1ccc(SCCN2CCN(CC(C)C)CCC2=O)cc1,·,3,·,45µM*,·,·
CCOC(=O)c1[nH]c2ccccc2c1NC(=O)c1ccc(S(=O)(=O)N(C)C)cc1,-27%,0,-22%,15%,2%,-12%
COC(=O)C(NNc1ccc(F)cc1)(NC(=O)c1ccccc1)C(F)(F)F (centres undefined),2%,2,25µM*,7%,-8%,-2%
Cc1ccc(NC(=S)Nc2cccc3cnccc23)c(C)c1,-13%,-36*,50µM*,50µM*,?,?
Cc1cn(C)c(CC(=O)Nc2cccc(Cl)c2C)c1C(=O)O,-3%,·,-33%[59 µM],·,3%,-5%
Cc1nc(SCC(=O)c2cccc([N+](=O)[O-])c2)n[nH]1,-28%,4,?,20µM*,?,40µM*
Oc1cc2c(cc1O)C1c3ccc(O)c(O)c3OCC1(O)C2 (centres undefined),?,-72*!,?,2.5µM*!,25µM*,4µM*
Cc1ccc(C2c3c(-c4cc(C)ccc4O)n[nH]c3C(=O)N2Cc2ccco2)cc1 (centres undefined),?,·,28µM*,·,?,?
CC(=O)/C(N=Nc1ccc(C(=O)O)cc1)=C(\C)O,-11%,-1,-21%,17%,-7%,-12%
Cc1sc(/N=C/c2c(O)ccc3ccccc23)c(C#N)c1C,-4%,0,10µM*,15%,-4%,-16%
COC(=O)NC(CC(C)=O)c1cccs1 (centres undefined),17%[11.6 µM],6,·,9%,2%[11.6 µM],7%[11.5 µM]

# High-throughput results as filed in PubChem.
